According to PubChem BioAssay (EPA / NIEHS):
Calls of active or inactive are those of the source. Rule for the calls: active = hit-call score of the fitted dose curve at least 0.9, where 1 is the maximum; inactive = score below 0.9.

How the values were obtained:
Settings in all cases: mRNA level, 48 h; actives raise or lower the signal
[1] = read-out: ATP-citrate lyase (ACLY), ACLY (gene 47); experiment: LTEA_HepaRG_ACLY: Life Technologies and Expression Analysis (LTEA) Assay for ATP-citrate lyase (ACLY) using HepaRG (AID 2283466)
How it was run: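 qRT-PCR readout of ACLY transcript after 48 h chemical treatment of HepaRG cells; expression normalized to three housekeeping genes. Eight-point half-log series, highest 100 uM, 0.5% DMSO vehicle. Gain or loss fitted against DMSO baseline.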

[2] = read-out: Alkaline Phosphatase, Placental (ALPP) gene, ALPP (gene 250); experiment: LTEA_HepaRG_ALPP: Life Technologies and Expression Analysis (LTEA) Assay for Alkaline Phosphatase, Placental (ALPP) gene using HepaRG (AID 2283468);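 for AC50: differentiated human HepaRG liver cells in serum-free induction medium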
How it was run: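 Using human liver HepaRG cells, chemicals are tested in duplicate over 48 h at half-log concentrations topping at 100 uM; phenobarbital 1 mM serves as induction control. ALPP mRNA change by qRT-PCR, bidirectional fit against vehicle.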

[3] = read-out: Bcl-2 (BAD) gene, BAD (gene 572); experiment: LTEA_HepaRG_BAD: Life Technologies and Expression Analysis (LTEA) Assay for Bcl-2 (BAD) gene using HepaRG (AID 2283469)
How it was run: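 HepaRG, 48 h exposure, 8-pt half-log curve from 100 uM in 0.5% DMSO, duplicates. Readout: TaqMan qRT-PCR for BAD mRNA, housekeeping-normalised (ACTB/GAPDH/POLR2A); gain or loss fitted against DMSO baseline.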

[4] = read-out: Bcl-2 (BAX) gene, BAX (gene 581); experiment: LTEA_HepaRG_BAX: Life Technologies and Expression Analysis (LTEA) Assay for Bcl-2 (BAX) gene using HepaRG (AID 2283470)
How it was run: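 Cells were thawed, plated for 48 h, moved to serum-free induction medium and dosed for 48 h (highest concentration 100 uM, half-log steps, 0.5% DMSO). Total RNA was then analysed for BAX expression by qRT-PCR.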

[5] = read-out: adenosine kinase (ADK) gene, ADK (gene 132); experiment: LTEA_HepaRG_ADK: Life Technologies and Expression Analysis (LTEA) Assay for adenosine kinase (ADK) gene using HepaRG (AID 2283471)
How it was run: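 Differentiated HepaRG cells dosed 48 h in serum-free induction medium, 0.5% DMSO vehicle, eight half-log concentrations from 100 uM, in duplicate. ADK mRNA by TaqMan qRT-PCR normalised to ACTB, GAPDH, POLR2A; bidirectional fit versus DMSO.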

[6] = read-out: Alpha-fetoprotein (AFP) gene, AFP (gene 174); experiment: LTEA_HepaRG_AFP: Life Technologies and Expression Analysis (LTEA) Assay for Alpha-fetoprotein (AFP) gene using HepaRG (AID 2283472)
How it was run: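 Chemicals were tested on differentiated HepaRG cells for 48 hours at eight concentrations up to 100 uM, with 0.5% DMSO as vehicle. AFP expression was then quantified by qRT-PCR and analyzed for gain or loss relative to DMSO.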

BCL2L11 (gene 10018) = experiment: LTEA_HepaRG_BCL2L11: Life Technologies and Expression Analysis (LTEA) Assay for Bcl-2 (BCL2L11) gene using HepaRG (AID 2283473)
How it was run: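 Human hepatic HepaRG cultures are treated 48 h with test chemicals (maximum 100 uM, 0.5% DMSO vehicle). Expression of BCL2L11 is measured by qRT-PCR against ACTB, GAPDH and POLR2A, with activity in either direction scored relative to vehicle.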

[7] = read-out: Apolipoprotein A-V (APOA5) gene, APOA5 (gene 116519); experiment: LTEA_HepaRG_APOA5: Life Technologies and Expression Analysis (LTEA) Assay for Apolipoprotein A-V (APOA5) gene using HepaRG (AID 2283474)
How it was run: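 Concentration-response of APOA5 expression in HepaRG: eight half-log doses to 100 uM, 48 h, qRT-PCR normalized to ACTB/GAPDH/POLR2A, bidirectional fitting with 0.5% DMSO as baseline.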

[8] = read-out: Apoptosis regulator Bcl-2 (Homo sapiens) (UniProt P10415); experiment: LTEA_HepaRG_BCL2: Life Technologies and Expression Analysis (LTEA) Assay for Bcl-2 gene using HepaRG (AID 2283475)
How it was run: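 Plated human HepaRG cells are exposed to test chemicals for 48 h across eight concentrations from 100 uM downward in half-log steps (0.5% DMSO). BCL2 expression is then measured by qRT-PCR with housekeeping normalisation and fitted bidirectionally against vehicle.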

[9] = read-out: Bcl-2 (BID) gene, BID (gene 637); experiment: LTEA_HepaRG_BID: Life Technologies and Expression Analysis (LTEA) Assay for Bcl-2 (BID) gene using HepaRG (AID 2283476)
How it was run: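 Cells are plated, cultured 48 h, switched to serum-free induction medium, then dosed 48 h (100 uM top, half-log steps, 0.5% DMSO). RNA is isolated and BID expression read by qRT-PCR.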

Caspase-3 (Homo sapiens) = Caspase-3 (Homo sapiens) (UniProt P42574); experiment: LTEA_HepaRG_CASP3: Life Technologies and Expression Analysis (LTEA) Assay for cysteine-aspartic acid protease (CASP3) using HepaRG (AID 2283477)
How it was run: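 Transcript-level assay: CASP3 mRNA in human HepaRG after 48 h treatment, eight half-log concentrations from 100 uM in 0.5% DMSO, quantified by qRT-PCR.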

[10] = read-out: cysteine-aspartic acid protease (CASP8), CASP8 (gene 841); experiment: LTEA_HepaRG_CASP8: Life Technologies and Expression Analysis (LTEA) Assay for cysteine-aspartic acid protease (CASP8) using HepaRG (AID 2283480)
How it was run: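 qRT-PCR readout of CASP8 mRNA, normalized to three housekeeping genes, after 48 h chemical exposure of HepaRG cells; 8-point half-log series, top 100 uM, 0.5% DMSO vehicle. Bidirectional curve fitting against DMSO baseline.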

[11] = read-out: Cytochrome P450 (CYP2B6), CYP2B6 (gene 1555); experiment: LTEA_HepaRG_CYP2B6: Life Technologies and Expression Analysis (LTEA) Assay for Cytochrome P450 (CYP2B6) using HepaRG (AID 2283481)
How it was run: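 Human HepaRG, 48 h dosing, 0.5% DMSO vehicle, top dose 100 uM. CYP2B6 transcript by qRT-PCR, housekeeping-normalized, bidirectional curve fit.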

[12] = read-out: Cytochrome P450 2C19 (Homo sapiens) (UniProt P33261); experiment: LTEA_HepaRG_CYP2C19: Life Technologies and Expression Analysis (LTEA) Assay for CYP2C19 using HepaRG (AID 2283482)
How it was run: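 Endpoint: CYP2C19 mRNA change, bidirectional fit vs 0.5% DMSO. Cells: HepaRG, 48 h exposure, eight-point series topping at 100 uM. Quantitation: qRT-PCR normalized to ACTB, GAPDH, POLR2A.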

CYP2C9 (gene 1559) = experiment: LTEA_HepaRG_CYP2C9: Life Technologies and Expression Analysis (LTEA) Assay for CYP2C9 using HepaRG (AID 2283484)
How it was run: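 HepaRG, 48 h dosing, 8-pt half-log series, top 100 uM, 0.5% DMSO vehicle. Read-out: CYP2C9 transcript by TaqMan qRT-PCR, housekeeping-normalized (ACTB/GAPDH/POLR2A). Gain or loss fitted vs DMSO baseline.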

CYP2E1 (gene 1571) = experiment: LTEA_HepaRG_CYP2E1: Life Technologies and Expression Analysis (LTEA) Assay for CYP2E1 using HepaRG (AID 2283485)
How it was run: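 Readout is qRT-PCR of CYP2E1 mRNA, normalized to three housekeeping genes and fitted bidirectionally against 0.5% DMSO. HepaRG cells were dosed 48 h at eight concentrations, highest 100 uM with half-log dilutions.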

[13] = read-out: Peroxisomal acyl-coenzyme A oxidase 1 (ACOX1) gene, ACOX1 (gene 51); experiment: LTEA_HepaRG_ACOX1: Life Technologies and Expression Analysis (LTEA) Assay for Peroxisomal acyl-coenzyme A oxidase 1 (ACOX1) gene using HepaRG (AID 2283467)
How it was run: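 HepaRG, 48 h chemical exposure, 8-pt half-log series from 100 uM top, 0.5% DMSO vehicle, duplicates. Readout: ACOX1 mRNA by Fluidigm qRT-PCR, housekeeping-normalized; bidirectional fit vs DMSO baseline.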

CYP2C8 (gene 1558) = experiment: LTEA_HepaRG_CYP2C8: Life Technologies and Expression Analysis (LTEA) Assay for CYP2C8 using HepaRG (AID 2283483)
How it was run: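 HepaRG (human liver line), 48 h chemical exposure, 8-pt half-log series from 100 uM, 0.5% DMSO vehicle. Readout: CYP2C8 transcript by qRT-PCR, housekeeping-normalized. Bidirectional fit vs DMSO baseline.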

[14] = read-out: Cytochrome P450 (CYP1A2), CYP1A2 (gene 1544); experiment: LTEA_HepaRG_CYP1A2: Life Technologies and Expression Analysis (LTEA) Assay for Cytochrome P450 (CYP1A2) using HepaRG (AID 2283479)
How it was run: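 In duplicate wells, HepaRG cultures maintained in 0.5% DMSO were treated 48 h across an 8-point, half-log series topping at 100 uM; phenobarbital (1 mM) served as induction control. Expression was read by qRT-PCR.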

[15] = read-out: Cytochrome P450 (CYP24A1), CYP24A1 (gene 1591); experiment: LTEA_HepaRG_CYP24A1: Life Technologies and Expression Analysis (LTEA) Assay for Cytochrome P450 (CYP24A1) using HepaRG (AID 2283478)
How it was run: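 Gene expression of CYP24A1 by TaqMan qRT-PCR in HepaRG after 48 h treatment, highest concentration 100 uM; activity fitted in both directions relative to DMSO vehicle.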

Measured: AC50

Chain of Caspase-3 (Homo sapiens) (P42574 whole entry, looked up): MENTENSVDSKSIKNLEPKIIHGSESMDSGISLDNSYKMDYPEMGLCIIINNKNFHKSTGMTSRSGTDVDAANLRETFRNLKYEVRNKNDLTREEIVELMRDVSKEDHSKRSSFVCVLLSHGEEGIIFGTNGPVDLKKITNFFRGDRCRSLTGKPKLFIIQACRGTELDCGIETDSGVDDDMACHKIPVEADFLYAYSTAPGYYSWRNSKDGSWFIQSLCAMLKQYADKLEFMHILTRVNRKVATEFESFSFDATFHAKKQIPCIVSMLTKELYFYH
Chain of Apoptosis regulator Bcl-2 (Homo sapiens) (P10415 whole entry, looked up): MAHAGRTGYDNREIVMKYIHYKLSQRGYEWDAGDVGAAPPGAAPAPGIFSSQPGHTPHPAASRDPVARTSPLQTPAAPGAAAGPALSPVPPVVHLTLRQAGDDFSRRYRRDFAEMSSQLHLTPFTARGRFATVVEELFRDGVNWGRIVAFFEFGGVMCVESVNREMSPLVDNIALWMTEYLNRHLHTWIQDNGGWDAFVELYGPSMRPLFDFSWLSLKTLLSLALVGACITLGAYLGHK
Chain of Cytochrome P450 2C19 (Homo sapiens) (P33261 whole entry, looked up): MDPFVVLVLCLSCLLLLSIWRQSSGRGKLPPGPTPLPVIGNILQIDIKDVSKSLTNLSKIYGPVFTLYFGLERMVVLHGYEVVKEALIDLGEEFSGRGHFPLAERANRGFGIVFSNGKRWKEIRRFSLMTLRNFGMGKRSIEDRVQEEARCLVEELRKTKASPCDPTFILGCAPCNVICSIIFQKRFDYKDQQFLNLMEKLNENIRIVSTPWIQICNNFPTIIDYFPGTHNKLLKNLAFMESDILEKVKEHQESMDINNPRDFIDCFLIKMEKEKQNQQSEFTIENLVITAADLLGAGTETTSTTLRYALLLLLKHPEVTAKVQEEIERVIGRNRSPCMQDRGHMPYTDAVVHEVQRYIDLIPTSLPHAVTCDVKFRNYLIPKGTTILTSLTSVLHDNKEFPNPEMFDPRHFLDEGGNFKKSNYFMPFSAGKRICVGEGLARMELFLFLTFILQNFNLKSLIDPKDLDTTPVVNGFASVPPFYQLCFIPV

c1ccc2c(c1)-c1cccc3cccc-2c13
active: [11] 5.03 µM | [12] 9.15 µM | CYP2E1 (gene 1571) 34.6 µM
not listed: [13] | CYP2C8 (gene 1558) | [14] | [15]
inactive: all other assays above

CC(C)N(Cc1ccccc1)C(=O)C(C)(C)C
active: [11] 2.31 µM | [12] 11.1 µM | CYP2C8 (gene 1558) 10.4 µM | CYP2E1 (gene 1571) 19.6 µM
not listed: [1] | [14] | [15]
inactive: all other assays above

Clc1ccc(Cl)c(Cl)c1
active: [2] 9.92 µM | [6] 50 µM | [7] 50 µM | [9] 50 µM | Caspase-3 (Homo sapiens) 50 µM | CYP2E1 (gene 1571) 50 µM
not listed: [4] | [13] | CYP2C8 (gene 1558) | [15]
inactive: all other assays above

Nc1ccc(Oc2ccc(N)cc2)cc1
active: [14] 40.7 µM | [11] 67 µM
not listed: [4] | [13] | CYP2C8 (gene 1558) | [15]
inactive: all other assays above

CCCCCCCCOC(=O)c1ccc(C(=O)OCCCCCCCC)c(C(=O)OCCCCCCCC)c1
active: [11] 22.4 µM
not listed: [1] | [14] | [15]
inactive: all other assays above

Cc1ccc(N=C=O)cc1N=C=O
active: [6] 50 µM | [8] 23.6 µM | CYP2C9 (gene 1559) 50 µM | CYP2E1 (gene 1571) 31.1 µM
not listed: [1] | [15]
inactive: all other assays above

[O-][Cl+]O
not listed: [1] | CYP2C8 (gene 1558) | [15]
inactive: all other assays above

CCCCCCCCCCCCCN1CC(C)OC(C)C1 (centres undefined)
not listed: [4] | [13] | CYP2C8 (gene 1558) | [14] | [15]
inactive: all other assays above

CC(O)CCO (centres undefined)
not listed: [1] | [4]
inactive: all other assays above

C[C@]12C=CC3=C4CCC(=O)C=C4CC[C@H]3[C@@H]1CC[C@@H]2O
inactive: [1] | [3] | BCL2L11 (gene 10018) | [7] | [9] | Caspase-3 (Homo sapiens) | [14] | [10]
active: [2] 24.4 µM | [5] 68.2 µM | [6] 50 µM | [8] 14.8 µM | [12] 65.3 µM | CYP2C9 (gene 1559) 50 µM

CCC[CH2][Sn]([Cl])([CH2]CCC)[CH2]CCC
active: [13] 3.11 µM | [2] 3.79 µM | [4] 1.72 µM | [6] 0.59 µM | BCL2L11 (gene 10018) 11.7 µM | [7] 2.03 µM | [8] 3.08 µM | [11] 2.53 µM | [12] 1.37 µM | CYP2C9 (gene 1559) 2.23 µM | CYP2E1 (gene 1571) 0.505 µM
inactive: [3] | [5] | [9] | Caspase-3 (Homo sapiens) | [15] | [10]

O=C1CCCO1
active: [5] 50 µM | Caspase-3 (Homo sapiens) 50 µM | [10] 78.5 µM
not listed: [1] | [15]
inactive: all other assays above

CN(C)[C@@H]1C(=O)C(C(N)=O)=C(O)[C@@]2(O)C(=O)C3=C(O)c4c(O)cccc4[C@@](C)(O)[C@H]3C[C@@H]12
not listed: [1] | [4] | CYP2C9 (gene 1559) | CYP2C8 (gene 1558) | [14]
inactive: all other assays above

[As]#[In]
active: [11] 39 µM
not listed: [1] | [4] | CYP2E1 (gene 1571) | [13] | CYP2C8 (gene 1558) | [14] | [15]
inactive: all other assays above

c1ccc2c(c1)oc1ccccc12
active: [14] 50 µM | [11] 0.0679 µM
not listed: [1] | [4] | [13]
inactive: all other assays above
